Reference: PubChem BioAssay (NCI)
About 83,000 compounds went through this panel and 20% of them were active in at least one assay; those are over-represented in the sample as a whole.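 48-hour exposure, single concentration, 96-well plates; percent growth endpoint where 0 means no net growth. Active: below 10.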 The source made the active and inactive calls.

Columns and labels:
Assay in all cases: NCI-60 one-dose screen, 48 h (100 = growth as untreated, 0 = no growth, -100 = all killed)
Details in all cases: 10 µM unless noted
[1] = tested on: SR leukemia
[2] = tested on: RPMI-8226 leukemia
[3] = tested on: OVCAR-8 ovarian
[4] = tested on: OVCAR-5 ovarian
[5] = tested on: OVCAR-4 ovarian
[6] = tested on: SK-OV-3 ovarian
[7] = tested on: IGROV1 ovarian
[8] = tested on: OVCAR-3 ovarian
[9] = tested on: HS 578T breast
[10] = tested on: T-47D breast
[11] = tested on: BT-549 breast
[12] = tested on: MDA-MB-435 melanoma
[13] = tested on: SW-620 colon
[14] = tested on: MCF7 breast
[15] = tested on: HCT-116 colon
[16] = tested on: KM12 colon
[17] = tested on: NCI/ADR-RES ovarian
[18] = tested on: HCC-2998 colon

Measured: growth

COC(=O)C(OC(C)=O)C(OC(C)=O)c1ccc(OC)c(OC)c1 (configuration not stated)
inactive: [1] 90.9% | [2] 103% | [3] 103% | [4] 108% | [5] 94.2% | [6] 110% | [7] 114% | [8] 104% | [9] 110% | [10] 75.4% | [11] 104% | [12] 106% | [13] 118% | [14] 85.4% | [15] 81.8% | [16] 102%

COc1ccc(C(=O)c2nc3ccccc3n2CC(=O)c2ccc(Cl)cc2)cc1
inactive: [1] 16.7% | [3] 37.2% | [4] 47% | [5] 43.3% | [6] 107% | [7] 23.7% | [10] 35.2% | [11] 47.9% | [13] 15.8% | [14] 11.9% | [15] 10.3% | [16] 28.4%
active: [2] -17.4% | [8] -6.3% | [9] 8.51% | [17] -45.6%

COc1ccc(CCn2cncc2-c2c[nH]c3ccccc23)cc1
inactive: [1] 93.3% | [2] 73.4% | [3] 93.5% | [4] 90.2% | [5] 79.4% | [6] 87.7% | [7] 56.4% | [8] 88.4% | [9] 78.2% | [17] 87.6% | [10] 80.2% | [11] 90% | [13] 87.9% | [14] 78.7% | [15] 80.5% | [18] 91.8% | [16] 97.8%

COc1ccc(C(=O)NNc2nc(Cl)nc(N3CCN(C(c4ccccc4)c4ccccc4)CC3)n2)cc1
active: [1] -29.6% | [7] -59.7% | [8] -71.5% | [13] 9.22% | [15] 9% | [18] -10.7%
inactive: [2] 84.2% | [3] 34.1% | [4] 96.9% | [5] 20.5% | [6] 101% | [9] 67.1% | [17] 50% | [10] 85.5% | [11] 52.2% | [14] 89.3% | [16] 92.4%

Cc1ccc(C(=O)/C(=C\c2ccc([N+](=O)[O-])cc2)S(=O)Cc2ccc(F)cc2)cc1 (configuration not stated)
active: [1] 7.86% | [2] -21.3% | [7] -16.8% | [8] 9.09% | [10] -26.6% | [11] -0.818% | [13] -27.7% | [14] 7.88% | [15] -70.7%
inactive: [3] 12.5% | [4] 37.3% | [5] 30.6% | [6] 102% | [9] 21.9% | [12] 45.5% | [18] 22.8% | [16] 19.4%

O=S(=O)(NCCNc1nccc(-c2c(-c3cccc(F)c3)nc3sccn23)n1)c1ccc(Cl)cc1
inactive: [1] 40.6% | [2] 59.4% | [3] 53.6% | [4] 93.3% | [5] 63.6% | [6] 94.9% | [7] 15.8% | [8] 65.4% | [9] 72.5% | [10] 43.2% | [11] 71.3% | [12] 26.3% | [13] 59.6% | [14] 24.7% | [15] 34% | [16] 47.7%

C#CCNC(=O)c1cccc2c1cc(C)n2-c1nc2c(c(NCc3ccccc3)n1)CCCC2
active: [1] 6.53% | [2] 0.445% | [4] 8.62% | [5] -11.8% | [6] 2.45% | [7] -21.7% | [8] -61.2% | [9] 8.06% | [10] -11.6% | [11] -38.7% | [12] -61.3% | [14] -0.959% | [15] -41.5% | [16] -43.6%
inactive: [3] 12.8%

Cc1nn(-c2ccccc2)c(Oc2c(Cl)cccc2Cl)c1/C=N/N=c1\sc2ccccc2n1C
inactive: [1] 16.6% | [2] 36.6% | [3] 45.8% | [4] 58.5% | [5] 81.8% | [6] 70.6% | [7] 53.6% | [8] 49.9% | [9] 73.2% | [10] 47.2% | [11] 63.6% | [12] 64.6% | [13] 34.7% | [14] 45.5% | [15] 30.1% | [18] 71.4% | [16] 44.3%

COc1cccc(-c2ccc3c(c2)NC(=O)/C3=C\c2ccc[nH]2)c1
inactive: [2] 17.5% | [3] 74.2% | [4] 53.2% | [5] 54.7% | [6] 58.9% | [7] 29.7% | [8] 12.7% | [9] 56.4% | [10] 13.6% | [11] 36.6% | [13] 25.1% | [14] 11.3% | [15] 23.5% | [18] 25.4%
active: [1] 8.43% | [12] 8.7% | [16] 9.35%

CCCCCOc1ccc(/C=N/Nc2cc(C)nc3ccc(Cl)cc23)cc1
inactive: [4] 93.7% | [6] 90.4% | [9] 51.3% | [10] 68.6% | [11] 103%
active: [1] -21.9% | [2] -23.1% | [3] -43.1% | [5] -14.1% | [7] -76.8% | [8] -79.4% | [12] -75.6% | [13] -73.8% | [14] -73.6% | [15] -64.5% | [18] -67.7% | [16] -84.6%

O=S(=O)(NCCNc1nccc(-c2c(-c3cccc(O)c3)nc3occn23)n1)c1cccc(F)c1
inactive: [1] 84.7% | [2] 97% | [3] 89.9% | [4] 128% | [5] 121% | [6] 91.8% | [7] 50.5% | [8] 94.7% | [9] 101% | [17] 107% | [10] 73.7% | [11] 104% | [13] 115% | [14] 57% | [15] 70.4% | [18] 129% | [16] 88.2%

CCOC(=O)/C(C#N)=C1/NNC(=Nc2cccnc2)S1
inactive: [1] 118% | [2] 107% | [3] 92.2% | [4] 102% | [5] 100% | [6] 85.7% | [7] 111% | [8] 101% | [9] 96.7% | [10] 88.7% | [11] 103% | [12] 99.2% | [13] 94.9% | [14] 106% | [15] 91.9% | [18] 113% | [16] 102%

O=S(=O)(NCCCNc1nccc(-c2c(-c3cccc(O)c3)nc3occn23)n1)c1ccc(Cl)cc1
inactive: [1] 87.1% | [2] 81% | [3] 77.5% | [4] 130% | [5] 108% | [6] 75.4% | [7] 59.7% | [8] 93.2% | [9] 92.8% | [17] 112% | [10] 64.2% | [11] 102% | [13] 109% | [14] 82.6% | [15] 61.9% | [18] 120% | [16] 86.2%

O=C(CCN1CCCC1)Nc1ccc2c(Nc3ccc(F)cc3)c3ccccc3nc2c1
inactive: [4] 12.9% | [6] 38.4% | [9] 25.2% | [11] 51.2%
active: [1] -20.9% | [2] -37.1% | [3] 4.18% | [5] -16.1% | [7] 0.357% | [8] -31.5% | [10] 7.84% | [12] -94.9% | [13] -25% | [14] -19.9% | [15] -54.2% | [18] -80.3% | [16] 0.928%

COc1cc(NC(C)CCCNC(=O)CCC(=O)NCCCNCCCCCCCCCCNCCCNC(=O)CCC(=O)NCCCC(C)Nc2cc(OC)cc3cccnc23)c2ncccc2c1 (configuration not stated)
inactive: [1] 92% [8 µM] | [2] 52.9% [8 µM] | [3] 77.7% [8 µM] | [4] 79.3% [8 µM] | [6] 116% [8 µM] | [7] 57.9% [8 µM] | [8] 41.4% [8 µM] | [9] 64.5% [8 µM] | [17] 101% [8 µM] | [10] 28.5% [8 µM] | [11] 95.5% [8 µM] | [13] 73.4% [8 µM] | [14] 24.3% [8 µM] | [15] 69.4% [8 µM] | [18] 79.8% [8 µM] | [16] 89.2% [8 µM]
active: [5] 4.17% [8 µM]

N#Cc1c(NC(=O)NCc2ccccc2)sc2c1CCCCC2
inactive: [1] 29.5% | [2] 14.8% | [3] 21.8% | [4] 43.5% | [5] 43% | [6] 25% | [7] 27.2% | [17] 17.2% | [10] 37.8% | [11] 26.2% | [13] 21.5% | [14] 19.1% | [18] 24.5% | [16] 12.6%
active: [8] -17.6% | [9] 9.89% | [15] 8.9%
